Unmarked numbers belong to inactive results. Calls follow the shape of the dose curve; as a rule, active = well fitted curve in the direction sought with a large enough effect; inconclusive = small, poorly fitted or top-dose-only effect, or another doubt; inactive = no such curve, though single readings can be large or run the other way.

The assay is described as follows: Quantitative high throughput screen to test cell viability of anti-malarial compounds targeting the delayed death phenotype. As to conditions: HepG2 viability, CellTiter-Glo luminescence, 48 h. The source says:
NIH Molecular Libraries Probe Production Network [MLPCN] NIH Chemical Genomics Center [NCGC] MLPCN Grant: R21 NS059500 Assay Provider: David Fidock and Eric Ekland, Columbia University The goal of this screen is to measuer the cytoxoxicity (against HepG2 cell line) of a set of anti-malarial compounds that target the delayed death pheonotype, by inhibiting the development of the apicoplast in the malarial parasite Plasmodium falciparum (described below) The biochemical processes that make this organelle essential for erythrocytic stage parasites are not well understood. However, antibiotics, such as azithromycin and tetracycline, which target the apicoplast translational machinery, have a potent antimalarial effect. […] We have developed a cell-based assay that measures parasite growth based on the expression of an integrated copy of a firefly luciferase reporter. To detect small molecules that cause this 'delayed death' phenotype, erythrocytes infected with the luciferase-expressing parasites were incubated with compounds for either one or two generations, corresponding to 48 and 96 hours, respectively. Compounds that inhibit parasite growth in the second generation, but not the first, should be enriched in antimalarials that target the apicoplast. Growth inhibition is detected by a decrease in luciferase activity
Cells were plated at a density of 2000 cells/well/5uL in 1536 well white tissue culture plate with culture medium. Triplicate plates were prepared. Plates were incubated at 37C, 5% CO2 for 5 hours and then 23nL of compounds and positive control were transferred to the assay plates. Tetraoctylammonium bromide was added as a positive control. Plates were then incubated at 37C, 5% CO2 for 48 hours. 5 uL of CellTitler-Glo buffer was added to each well and then incubated for 30 min at room temperature. Luminescence was measured using ViewLux (1 second, slow, 2X).
On to `O=C(NCc1cccnc1)c1ccc(NS(=O)(=O)c2ccccc2)cc1`, for which the max response is -0.715%.

For `COc1ccc(CNC(=O)C2CCC(CNS(=O)(=O)c3cccc4cccnc34)CC2)cc1` (stereo not given), the max response was 4.48%.

With `O=C(c1ccc([N+](=O)[O-])cc1)n1nc(-c2ccccc2)nc1NCc1ccc(F)cc1`, the max response was 17.5%.

On to `CCOc1ccc(S(=O)(=O)Nc2cc(S(=O)(=O)N(CC)CC)ccc2N2CCCC2)cc1`, for which the max response was -26.9%.

As to `CN(C)c1ccc(CN(C(=O)c2ccccc2Br)C2CCS(=O)(=O)C2)cc1` (stereo not given), the max response was 14.8%.

As to `CCOc1ccc(C(=O)Nc2ccc(N3CCN(C)CC3)cc2)cc1`, the max response was 8.06%.

Consider `Cc1c(F)c(N2CCNC(C)C2)cc2c1c(=O)c(C(=O)O)cn2C1CC1` (stereo not given), for which the max response is 12.4%.

Regarding `COc1ccc(C(=O)N2CCN(S(=O)(=O)c3ccc(C)cc3C)CC2)cc1OC`, the max response was -11.6%.

As to `CCCCN(CCCNC(=O)c1ccc(CS(=O)(=O)c2ccc(OC)cc2)o1)Cc1ccccc1`, the max response is -1.11%.

As for `COc1ccc(NC(=O)NC2CCCCCCC2)c(OC)c1`, the max response was -2.67%.

Regarding `CCOC(=O)c1ccc2c(c1)n(CC)c(/C=C/N(C)c1ccccc1)[n+]2CC`, the max response is -1.94%.

Consider `Cc1ccc(-n2c(-c3ccc(Cl)cc3)c[n+]3c2CCC3)cc1`, for which the max response was -10.3%.

For `COc1ccc2c(ccc[n+]2CC(=O)c2ccccc2)c1`, the max response is 5.11%.

With `CC(=O)NC[C@@H]1CN(c2ccc(N3CCOCC3)c(F)c2)C(=O)O1`, the max response was 12.4%.

On to `O=C(Nc1ccccc1N1CCOCC1)c1cccc(S(=O)(=O)N2CCOCC2)c1`, for which the max response is 0.827%.

Take `Cc1ccc(S(=O)(=O)Nc2ccc(C(=O)Nc3ccncc3)cc2)cc1`: the max response is 5.11%.

For the compound `CC1=Nc2cc(C(=O)N3CCCC3)ccc2Sc2ccc(C)cc21`, the max response was 5.45%.

On to `COc1ccc(NC(=S)N2CCC(Cc3ccccc3)CC2)cc1OC`, for which the max response was 0.57%.

For the compound `c1csc(CNc2ncnc3nc[nH]c23)c1`, the max response was 12.9%.

As to `CCCCOc1ccc(N2C(N)=NC(N)=NC23CCCCC3)cc1`, the max response was -12%.

Regarding `CCCc1c(CC)c(=N)c2ccccc2n1C`, the max response was 13.6%.

For the compound `COc1cccc(CN2CCN(c3nc4nonc4nc3N3CCCCC3)CC2=O)c1`, the max response is 15.7%.

With `CO[C@@H]1[C@@H](OC2OC(C)C(OC3CC(C)(O)C(OC(=O)CC(C)C)C(C)O3)C(N(C)C)C2O)[C@@H](CC=O)C[C@@H](C)C(=O)/C=C\C2O[C@H]2C[C@@H](C)OC(=O)C[C@H]1OC(C)=O` (stereo not given in full), the max response is 14.6%.

As to `COc1ccc(Nc2nnc(-c3ccc(C)cc3)c3ccccc23)cc1C(=O)N1CCCCC1`, the max response was -6.06%.

For `Clc1ccc(-c2c[n+](Cc3ccc(Cl)cc3Cl)c3n2CCCCC3)cc1`, the max response is -16.1%.

Regarding `Brc1cccc(OCCCCN2CCCCC2)c1`, the max response was -6.02%.

`Cc1sc2nc[nH]c(=O)c2c1-c1ccc(Cl)cc1`: the max response was 3.87%.

On to `COc1ccc2cc3cc(C(=O)Nc4ccc5c(c4)OCO5)oc3nc2c1`, for which the max response was -29.2%.

`CCCCN(CCCNC(=O)C1CCN(C(=O)c2cc3sccc3n2C)CC1)Cc1ccccc1`: the max response was 0.234%.

For the compound `COc1ccccc1N1CCN(CCC(=O)Nc2ccc(F)cc2)CC1`, the max response is 6.7%.

As for `COCCNC(=O)c1cccc(OC2CCN(Cc3cccc(SC)c3)CC2)c1`, the max response was -0.53%.

As for `Cc1ccc(CN2CCC(n3nccc3NC(=O)c3ccccc3C)CC2)o1`, the max response was 13.2%.

On to `CO[C@H]1[C@H](O[C@H]2O[C@@H](C)[C@@H](O[C@@H]3C[C@](C)(O)[C@H](O)[C@H](C)O3)[C@@H](N(C)C)[C@@H]2O)[C@@H](CC=O)C[C@@H](C)[C@@H](O[C@H]2CC[C@H](N(C)C)[C@H](C)O2)/C=C\C=C/C[C@@H](C)OC(=O)C[C@H]1O`, for which the max response is 5.01%.

Consider `CCN(CC)C(=O)COc1coc(CN2CCN(c3cccc(Cl)c3)CC2)cc1=O`, for which the max response was 3.88%.

On to `CCC(=O)OC1C(N(C)C)CC(C)O[C@H]1O[C@H]1[C@H](C)[C@@H](O[C@H]2CC(OC)[C@@H](O)C(C)O2)[C@H](C)C(=O)O[C@@H](CC)[C@](C)(O)[C@@H](O)[C@H](C)C(=O)[C@@H](C)C[C@]1(C)O` (stereo not given in full), for which the max response was 10.5%.

Take `O=C(CNC(=O)C1CCCCC1)OC(C(=O)c1ccccc1)c1ccccc1` (stereo not given): the max response was 20.4%.

As for `O=C(CSc1ccc(-c2cccnc2)nn1)Nc1ccccc1C(F)(F)F`, the max response was 0.59%.

Regarding `CCOc1ccc(NC(=O)C[n+]2ccc(N(C)C)cc2)cc1`, the max response is 8.12%.

On to `CCc1nc(SCC(=O)Nc2ccc(N(C)C)cc2)n[nH]1`, for which the max response is 1.4%.

Regarding `CC(C)C(=O)NCCSc1c[nH]c2ccccc12`, the max response is -11.2%.

Source of the values: PubChem BioAssay AID624206 (National Center for Advancing Translational Sciences (NCATS), 2012).
